Assay results published in PubChem BioAssay AID1159580 (chemical genetic matrix, 2015).
Screen size: about 5,500 compounds; about 2,000 (36%) were called active. About 18% were inconclusive and are not listed. Cut-off read from the data, not from the text of the source: active = normalized growth mostly below about 0.91 (no sharp cut-off); inconclusive = no clear call, values can overlap the other calls; inactive = mostly above about 0.92. The list shows a part of the results.

Assay: chemical genetic growth profiling, strain panel (AID 1159580);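 note: tested at 20 µM; growth read once vehicle control cultures reached saturation at 30 °C; 1 = growth at the plate median or of vehicle wells; lower values mean less growth of the strain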
Conditions: S. cerevisiae deletion strains, growth OD

Measured: normalized growth

OCCN1CCN(CC/C=C2/c3ccccc3Sc3ccc(C(F)(F)F)cc32)CC1
inactive: locus YAL040C, strain CLN3, hits give low values 1.04 | locus YCL061C, strain MRC1 (second series), hits give low values 0.973 | locus YDR363W, strain ESC2, hits give low values 0.923 | locus YER002W, strain NOP16, hits give low values 1.01 | locus YGR078C, strain PAC10, hits give low values 0.975 | locus YJR075W, strain HOC1, hits give low values 0.942 | locus YNL128W, strain TEP1, hits give low values 1.02 | locus YNL175C, strain NOP13, hits give low values 1.07 | locus YNL197C, strain WHI3, hits give low values 1.02 | locus YNL224C, strain SQS1, hits give low values 1.05 | locus YNL322C, strain KRE1, hits give low values 0.974 | locus YOR083W, strain WHI5 (second series), hits give low values 0.887
active: locus YPL055C, strain LGE1, hits give low values 0.87
